According to PubChem BioAssay (NCI):
The panel holds about 79,000 compounds, 15% with a hit somewhere; the sample as a whole holds those more often. A number with no mark means an inactive call. Activity calls are given as the source filed them. Rule as the data show it: active = growth inhibition above about 70%; inactive = the rest.

Experiment: NCI Yeast Anticancer Drug Screen. Data for the sgs1 mgt1 strain (AID 161);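 also: 0% = growth of cultures given vehicle only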
Settings: S. cerevisiae sgs1 mgt1 strain, at 50.0 µM, stronger effect = higher value
Procedure, shortened: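 Inhibition of yeast growth, normalised to vehicle-treated controls, is reported for a strain bearing genetic alterations in DNA damage repair.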
For `CCOC(=O)NC(Nc1cccc(F)c1)(C(F)(F)F)C(F)(F)F`, the growth inhibition was -22.4%. In the case of `N#C/C(=C\c1ccccc1[N+](=O)[O-])C(=O)O`, the growth inhibition is reported as 23.2%. With `Cc1cc(C)c(NS(=O)(=O)c2ccc(Cl)cc2)cc1C` the growth inhibition was 92.2% (active). Molecule `O=C1c2cc3ccccc3cc2NC(O)c2cccn21` (stereo not given) has a growth inhibition of 1.15%. For `C/C=C(\CC)C(C#N)(CCC)C(=O)OCC` (stereo not given), the growth inhibition was -21.2%. In the case of `CCN(CC)CC(C)(C)C(=O)/C=C/c1ccc(OC)cc1`, the growth inhibition is reported as 7.35%. With `CC1(C)Nc2cc3c(cc2-n2cccc21)oc1ccccc13` the growth inhibition was 39.5%. In the case of `C=CCOc1cc(=O)[nH]c2ccccc12`, the growth inhibition is reported as -0.9%. For `c1ccc2oc(-c3ccc4c(c3)OCO4)nc2c1`, the growth inhibition was 11.6%. `CC1(C)OC[C@@H](O)[C@H](C#N)CO1` gave a growth inhibition of 3.75%. With `O=c1ccn(C2OC(C(O)CO)C(O)C2O)c(=O)[nH]1` (stereo not given) the growth inhibition was 5.45%. Molecule `Brc1ccccc1N=Nc1ccccc1Br` has a growth inhibition of 0.6%. For `CC(=O)c1cccc(NC(=O)Nc2cccc3ccccc23)c1`, the growth inhibition was 14.9%. `CNc1n[nH]c(-c2ccccc2)n1` gave a growth inhibition of 11.8%. For `COc1ccc(OC)c(NC(=O)OCc2ccc3c(c2)OCO3)c1`, the growth inhibition was 5.45%. `NC(N)=NC(N)=Nc1cnccn1` gave a growth inhibition of 2.5%. Molecule `CC1(C)OC2COC(CNCC3OCC4OC(C)(C)OC34)C2O1` (stereo not given) has a growth inhibition of -6.75%. In the case of `CCOC(=O)C(Nc1cccc2ccccc12)C(=O)OCC`, the growth inhibition is reported as 9.3%. Work on `CCCCN(CCCC)C(=O)C(=O)C(C)C(=O)CC` (stereo not given) yielded a growth inhibition of 14.7%. `COC1=CC(=O)N(C)C(O)C1(C#N)OC1OC(CO)C(O)C(O)C1O` (stereo not given) showed a growth inhibition of -7.5%. Molecule `CC1=CC[C@@H](Br)C(C)(C)[C@]12CC[C@]1(C)O[C@@H]1C2` has a growth inhibition of -12.6%. `Cn1c(=O)c2c(nc3sc4nc5ccccc5nc4n32)n(C)c1=O` gave a growth inhibition of -5.45%. With `CC(C)/C(Cl)=N/OC(=O)Nc1ccc(Cl)c(Cl)c1` the growth inhibition was 92.3% (active). With `O=C(C=C(C(F)(F)F)C(F)(F)F)/C=C/c1ccccc1` the growth inhibition was 99.5% (active). With `C/C=C(\C(=C\C)c1ccc(OC(=O)c2ccccc2)c(C2CCCCC2)c1)c1ccc(O)c(C2CCCCC2)c1` the growth inhibition was 44.9%. `NC(=O)c1ccccc1OC(=O)Nc1ccccc1` gave a growth inhibition of 5.1%. Work on `CCOC(=O)NN(C/C(Cl)=C/Cl)C/C(Cl)=C/Cl` yielded a growth inhibition of 0.4%. With `CN(C)C(=S)/N=c1\ssc(=S)n1C1CCCCC1` the growth inhibition was 6.45%. `Cc1cc2c(cc1[N+](=O)[O-])OCCO2` gave a growth inhibition of 4.55%. Work on `O=C(/C=C/c1ccccc1)NCCC1(O)C(=O)Nc2ccccc21` (stereo not given) yielded a growth inhibition of 3.05%. Molecule `CCCCCCC1OCC(CC)(CC)CO1` has a growth inhibition of -18.9%. With `CC(=O)Nc1ccc(Cc2ccc(O)cc2)cc1` the growth inhibition was -3.75%. `Clc1ccc(C(CI)c2ccccc2Cl)cc1` (stereo not given) gave a growth inhibition of 12.3%. Work on `C=CCCC(=O)OC(C)(C)C` yielded a growth inhibition of 21.4%. Work on `C[N+]1=CN(c2ccc(Cl)cc2)Cc2cc(Cl)ccc21` yielded a growth inhibition of 25.6%. `CCCCC(CC)CCC(O)CC(C)C` (stereo not given) showed a growth inhibition of 14.6%. `O=C1CCCC(=O)N1CCCO` gave a growth inhibition of -24.2%. With `O=C1CCCCc2cccc(O)c21` the growth inhibition was -1.95%. With `COc1ccc2c(c1)C1(C)CCCC(C)(C(N)=O)C1CC2` (stereo not given) the growth inhibition was -8.05%. For `Cc1cn(C2CC(C)N(CCO)O2)c(=O)[nH]c1=O` (stereo not given), the growth inhibition was -16.8%.

Experiment: NCI Yeast Anticancer Drug Screen. Data for the cln2 rad14 strain (AID 165);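 also: 0% = growth equal to vehicle treated cultures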
Settings: S. cerevisiae cln2 rad14 strain, at 50.0 µM, stronger effect = higher value
Procedure, shortened: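 cln2 rad14 yeast strain; compound exposure; growth inhibition read vs vehicle controls.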
In the case of `CCOC(=O)NC(Nc1cccc(F)c1)(C(F)(F)F)C(F)(F)F`, the growth inhibition is reported as 20.9%. For `N#C/C(=C\c1ccccc1[N+](=O)[O-])C(=O)O`, the growth inhibition was 16.9%. Work on `Cc1cc(C)c(NS(=O)(=O)c2ccc(Cl)cc2)cc1C` yielded a growth inhibition of 70%. For `O=C1c2cc3ccccc3cc2NC(O)c2cccn21` (stereo not given), the growth inhibition was 27.4%. With `C/C=C(\CC)C(C#N)(CCC)C(=O)OCC` (stereo not given) the growth inhibition was -9%. `CCN(CC)CC(C)(C)C(=O)/C=C/c1ccc(OC)cc1` showed a growth inhibition of -5.5%. For `CC1(C)Nc2cc3c(cc2-n2cccc21)oc1ccccc13`, the growth inhibition was 45.6%. For `C=CCOc1cc(=O)[nH]c2ccccc12`, the growth inhibition was -51.1%. `c1ccc2oc(-c3ccc4c(c3)OCO4)nc2c1` gave a growth inhibition of 4.5%. With `CC1(C)OC[C@@H](O)[C@H](C#N)CO1` the growth inhibition was 19.6%. In the case of `O=c1ccn(C2OC(C(O)CO)C(O)C2O)c(=O)[nH]1` (stereo not given), the growth inhibition is reported as -60.8%. With `Brc1ccccc1N=Nc1ccccc1Br` the growth inhibition was -18.6%. `CC(=O)c1cccc(NC(=O)Nc2cccc3ccccc23)c1` showed a growth inhibition of 2.75%. Work on `CNc1n[nH]c(-c2ccccc2)n1` yielded a growth inhibition of 11.9%. `COc1ccc(OC)c(NC(=O)OCc2ccc3c(c2)OCO3)c1` gave a growth inhibition of 10.2%. `NC(N)=NC(N)=Nc1cnccn1` gave a growth inhibition of 15.8%. Work on `CC1(C)OC2COC(CNCC3OCC4OC(C)(C)OC34)C2O1` (stereo not given) yielded a growth inhibition of -22.3%. Work on `CCOC(=O)C(Nc1cccc2ccccc12)C(=O)OCC` yielded a growth inhibition of -5.2%. With `CCCCN(CCCC)C(=O)C(=O)C(C)C(=O)CC` (stereo not given) the growth inhibition was -1.05%. With `COC1=CC(=O)N(C)C(O)C1(C#N)OC1OC(CO)C(O)C(O)C1O` (stereo not given) the growth inhibition was 18.6%. `CC1=CC[C@@H](Br)C(C)(C)[C@]12CC[C@]1(C)O[C@@H]1C2` showed a growth inhibition of 2.55%. Molecule `Cn1c(=O)c2c(nc3sc4nc5ccccc5nc4n32)n(C)c1=O` has a growth inhibition of -25.4%. For `CC(C)/C(Cl)=N/OC(=O)Nc1ccc(Cl)c(Cl)c1`, the growth inhibition was 84.8% (active). With `O=C(C=C(C(F)(F)F)C(F)(F)F)/C=C/c1ccccc1` the growth inhibition was 99.5% (active). Work on `C/C=C(\C(=C\C)c1ccc(OC(=O)c2ccccc2)c(C2CCCCC2)c1)c1ccc(O)c(C2CCCCC2)c1` yielded a growth inhibition of 30.4%. Work on `NC(=O)c1ccccc1OC(=O)Nc1ccccc1` yielded a growth inhibition of 17.2%. Molecule `CCOC(=O)NN(C/C(Cl)=C/Cl)C/C(Cl)=C/Cl` has a growth inhibition of -46.8%. Molecule `CN(C)C(=S)/N=c1\ssc(=S)n1C1CCCCC1` has a growth inhibition of -49.6%. With `Cc1cc2c(cc1[N+](=O)[O-])OCCO2` the growth inhibition was -15.5%. Molecule `O=C(/C=C/c1ccccc1)NCCC1(O)C(=O)Nc2ccccc21` (stereo not given) has a growth inhibition of 8.35%. For `CCCCCCC1OCC(CC)(CC)CO1`, the growth inhibition was -26.5%. `CC(=O)Nc1ccc(Cc2ccc(O)cc2)cc1` showed a growth inhibition of -31.1%. For `Clc1ccc(C(CI)c2ccccc2Cl)cc1` (stereo not given), the growth inhibition was 13.8%. Molecule `C=CCCC(=O)OC(C)(C)C` has a growth inhibition of 7.2%. Molecule `C[N+]1=CN(c2ccc(Cl)cc2)Cc2cc(Cl)ccc21` has a growth inhibition of 13.4%. Work on `CCCCC(CC)CCC(O)CC(C)C` (stereo not given) yielded a growth inhibition of 10.8%. With `O=C1CCCC(=O)N1CCCO` the growth inhibition was -91%. In the case of `O=C1CCCCc2cccc(O)c21`, the growth inhibition is reported as 24.3%. `COc1ccc2c(c1)C1(C)CCCC(C)(C(N)=O)C1CC2` (stereo not given) gave a growth inhibition of 8.95%. Molecule `Cc1cn(C2CC(C)N(CCO)O2)c(=O)[nH]c1=O` (stereo not given) has a growth inhibition of -11.6%.
